Source: PubChem (National Center for Advancing Translational Sciences (NCATS))
GLP-1R inv ag: acts as inverse agonist at human GLP-1 receptor. P43220. HEK293 GLP-1R CRE-luciferase, luminescence, 24 h; GLP-1R form is constitutively active. Potency, µM (titrated, usually from 38.3 µM), inactives show at the top dose activity change, negative = inhibition, actives largely listed as inhibitors. actives 1.6% (n = 410,000). AID 624417; further: on the % scale 0 is the no-effect control and ±100 the full control effect; nearly all actives have a fitted effect of over 55% in size
Target sequence (P43220 whole entry, looked up): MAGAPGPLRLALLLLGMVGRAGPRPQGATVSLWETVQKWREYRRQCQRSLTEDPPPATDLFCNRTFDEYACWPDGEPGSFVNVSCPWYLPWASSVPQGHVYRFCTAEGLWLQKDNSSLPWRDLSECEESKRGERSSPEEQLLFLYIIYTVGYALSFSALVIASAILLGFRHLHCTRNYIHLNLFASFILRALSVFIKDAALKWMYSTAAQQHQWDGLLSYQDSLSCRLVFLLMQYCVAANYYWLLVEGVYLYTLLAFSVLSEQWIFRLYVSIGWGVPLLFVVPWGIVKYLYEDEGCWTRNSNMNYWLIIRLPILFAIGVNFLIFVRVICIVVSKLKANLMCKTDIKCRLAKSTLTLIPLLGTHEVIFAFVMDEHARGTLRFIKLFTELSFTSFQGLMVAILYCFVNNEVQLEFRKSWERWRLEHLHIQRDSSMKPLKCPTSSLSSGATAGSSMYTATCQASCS
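HEK293 cells stably co-expressing constitutively active GLP-1R and a cAMP-responsive luciferase reporter were seeded in DMEM with 10% Nu serum, given compounds after 12 h, and incubated 24 h at 37 deg C. Luminescence was then read.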
HEK293 tox: cytotoxic in the GLP-1 receptor inverse agonist counter-screen | Potency, µM (top dose mostly 38.3 µM), without a hit: at the highest dose activity change, negative = inhibition, most hits filed as inhibitors | actives 0.13% (n = 410,000) | HEK293 cAMP-luciferase reporter cells, luminescence, 24 h;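 further: loss of luciferase light is scored as toxicity; on the % scale 0 is the no-effect control and ±100 the full control effect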
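Cells in DMEM/10% Nu serum/1% pen-strep, 1536-well format. Pre-incubated 12 h, dosed with 23 nL compound, incubated a further 24 h. Luciferase detection, 12 min at room temp, luminescence.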
GLP-1R agonist: GLP-1 receptor (human) agonism; actives 0.007% (n = 380,000); HEK293 GLP-1R CRE-luciferase, luminescence, 4-6 h; cells express a hypersensitive GLP-1R form; AID 624172; P43220; Potency, µM (top dose mostly 45.6 µM), for inactives: top-dose activation, usual class: activators; further: % of control where 0% means no effect
BRCA1 expr act: increases BRCA1 expression; actives 1.1% (n = 380,000); Potency, µM (series often up to 46.1 µM), without a hit: top-dose activation, usual class: activators; MCF7-BRCA1-FFLuc reporter, luminescence, 48 h; response scale: scaled: vehicle 0%, 10 µM genistein 100%; AID 624202; further: nearly all actives have a fitted effect of over 80% in size
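MCF7-BRCA1-FFLuc cells, 2000/well in phenol-red-free MEM, attached 2 h then treated 48 h at 37 C. Luciferase luminescence read 15 min after reagent; normalized to genistein maximum activation (10microM) and DMSO, concentration-response fitted.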
a7 integrin act: activators of alpha7 integrin expression for muscular dystrophy; alpha7betagal myoblasts, beta-gal FDG fluorescence, 48 h; Potency, µM (doses to about 38.3 µM), without a hit: at the highest dose activation, actives largely listed as activators; actives 0.064% (n = 350,000); AID 624291;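 further: 100% = response of the positive control SU9516; nearly all actives have a fitted effect of over 60% in size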
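alpha7betagal+/- myoblasts (passage 13, 250/well) treated 48 h at 37C with compounds at 1:260 dilution of DMSO stock. Lysed, then beta-galactosidase activity read as FDG fluorescence (ex 480/em 540) after 30 min, with pre-read for autofluorescence.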
* marks the source's active call; other numbers are inactive results; ? = inconclusive; · = not tested or not shown. Shown are actives, neighbours in structure and some others; about 2.7% of the full set was active somewhere. The call rests on the fitted dose curve; in most records, active means well fitted curve in the direction sought with a large enough effect; inconclusive means small, poorly fitted or top-dose-only effect, or another doubt; inactive means no such curve, though single readings can be large; an effect the other way counts as inactive or inconclusive. Potency means the concentration at half of the fitted maximal effect.

SMILES	GLP-1R inv ag	HEK293 tox	GLP-1R agonist	BRCA1 expr act	a7 integrin act
Cc1ccc(N(C)S(=O)(=O)c2cccc(C(=O)NC3CC(C)(C)NC(C)(C)C3)c2)cc1	11.2µM*	-2.1%	0.4%	-28.4%	-17.0%
Cn1c(=O)n(-c2ccc(Br)cc2F)c(=O)c2sc3ccccc3c21	-5.5%	-2.6%	0.8%	-1.3%	·
Clc1ccc2c(N/N=C/c3cccc(Br)c3)ccnc2c1	12.6µM*	?	-2.9%	-51.8%	-67.9%
COc1ccc2c(c1)CCc1c(C(=O)NCc3ccco3)noc1-2	0.0%	-6.6%	1.0%	6.31µM*	5.8%
O=C(NCC(c1ccc(Cl)cc1)N1CCCCC1)c1ccccc1F (stereo not given)	17.8%	0.5%	·	·	·
CCOC(=O)Nc1sc2c(c1C(=O)OCC)CCC2	-3.8%	2.5%	8.3%	1.4%	-1.0%
Cc1ccc(OCC(=O)NC(=S)Nc2ccccn2)c(Br)c1	-20.0%	3.1%	-4.8%	11.2µM*	11.6%
CCCN(CCC)S(=O)(=O)c1ccc(N2CCCCS2(=O)=O)cc1	-5.3%	5.2%	·	·	·
CCOc1ccccc1N(CC(=O)NC1CCCCC1)C(=O)c1nsc(Cl)c1Cl	10µM*	2.5%	15.0%	-8.9%	8.3%
CN(c1ccccc1)S(=O)(=O)c1cccc(C(=O)NCCc2c[nH]c3ccccc23)c1	8.91µM*	-14.0%	-1.0%	-45.9%	-27.2%
CCOC(=O)c1c(C)[nH]c(C)c1S(=O)(=O)NCC(=O)N(C)c1ccc(C)c(C)c1	1.6%	-8.2%	·	·	·
Cc1ccc(C(C)(C)C)cc1S(=O)(=O)Nc1nc2ccccc2nc1Cl	10µM*	-14.8%	-0.4%	-52.0%	?
CC1(C)O[C@H]2C[C@@H]3[C@H]4CCC5=CC(=O)C=C[C@]5(C)[C@@]4(F)[C@@H](O)C[C@]3(C)[C@]2(C(=O)CO)O1	·	·	-4.1%	·	·
CCCNCc1cc(Br)ccc1OCC(=O)NCCc1ccccc1	-70.4%	?	-5.0%	-36.6%	?
CN(c1ccccc1)c1nc(N)c([N+](=O)[O-])c(N2CCCC2)n1	?	-19.7%	18.4%	11.2µM*	16.9%
CCN(CC)c1ccc(NC(=O)C2=CC=CN3CCS(=O)(=O)N=C23)cc1	1.6%	-12.6%	6.7%	39.1%	-48.7%
Cc1cccc(C2c3[nH]c4ccccc4c3CCN2C(=O)c2noc3c2CCCC3)n1 (stereo not given)	7.08µM*	-9.1%	17.2%	-51.3%	0.0%
COc1cccc(CNc2nc3nc(C)c(Cl)c(C)n3n2)c1	22.9%	-0.6%	28.0%	11.2µM*	-18.6%
Cn1c(-c2c(N)n(C3CCCC3)c3nc4ccccc4nc23)nc2ccccc21	3.98µM*	333.8%	-0.1%	-47.8%	0.0%
Cc1cc(Cl)nc2nc(Cl)ccc12	·	·	·	0.0%	·
CCc1ccccc1NC(=O)CN1CCN(CC(=O)Nc2ccc3c(c2)OC2(CCCCC2)O3)CC1	?	1.8%	0.0%	-29.6%	16.9%
COC(=O)c1cc(N=Nc2c(C)[nH]c3ccccc23)cc(C(=O)OC)c1	11.0%	4.6%	-1.2%	-1.4%	-18.1%
CCCOc1ccccc1NC(=O)c1c(-c2ccccc2)noc1C	11.2µM*	-1.4%	13.8%	-37.8%	7.8%
CNC(=S)N/N=C/c1ccc(N(C)C)cc1	?	?	-5.0%	?	5.6%
CNC(=S)N/N=C/c1ccc(C(C)C)cc1	?	?	1.6%	5.01µM*	-52.4%
COc1cccc(/C=C/c2ccc3ccccc3[n+]2C)c1OC	·	·	·	-44.0%	·
COc1ccc(-c2nc(SC)n(S(=O)(=O)c3ccccc3)n2)cc1	-16.1%	3.8%	-0.5%	10µM*	0.0%
COC(=O)c1ccccc1NC(=O)N1c2ccccc2Sc2ccccc21	10µM*	27.7%	26.1%	-38.0%	6.1%
CCN(CC)CCNC(C(=O)Nc1cc(C(F)(F)F)ccc1Cl)c1ccccc1 (stereo not given)	?	?	-2.3%	-23.6%	-50.5%
